Source: PubChem BioAssay
SMARCA2 act – SMARCA2 function activation, primary screen; MG213 cells, MMTV-luciferase reporter, dexamethasone, overnight; actives 1% (n = 370,000); activation, % at 9.1 µM; AID 652017; in the data active = activation above about 7.8%;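 note: 0% = vehicle wells and 100% = reference activator wells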
esBAF inh – inhibitors of esBAF chromatin remodeling in mouse ES cells | Bmi1-luciferase knock-in reporter, 24 h; 100% = twice the neutral-well signal | actives 2% (n = 350,000) | reporter increase, % at 12.5 µM; in the data active = activation above about 40%; inconclusive = no clear call, values can overlap the other calls;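 note: 0% = median of the plate's neutral control wells and 100% = double that signal; a rise in the Bmi1 reporter signal indicates esBAF inhibition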
Wnt act – activates Wnt/beta-catenin signaling in a reporter cell assay; actives 1.2% (n = 300,000); activator, plate reader; AID 743398; activation, % at 9.35 µM; in the data active = activation above about 30%, passing the limit was not always enough; inconclusive = no clear call, values can overlap the other calls;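 note: 0% = neutral control wells and 100% = positive control wells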
MITF TRPM1 HTS – activators of MITF-driven TRPM1 promoter activity in SK-MEL-5 cells; SK-MEL-5 TRPM1-promoter luciferase, 24 h; % of positive control, neutral wells = 0; activation, % at 12.5 µM; actives 0.75% (n = 300,000); AID 588334;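 active = mean activation of at least 80% with every replicate also reaching 80%; inconclusive = mean reaches 80% but some replicate falls short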;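 note: 0% = neutral control wells and 100% = parthenolide positive control wells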
HSF1 activator – increases HSF-1 driven luciferase reporter signal; NIH3T3-HGL HSF-1 luciferase reporter, MG132, 8 h; 100% = twice DMSO control signal; activation, % at 9 µM; actives 1.7% (n = 300,000); AID 504408;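 active = mean replicate activation of at least 50% with a set share of replicates each reaching 50%; inconclusive = only one of those two conditions met; inactive = mean below 50% and too few replicates reaching it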;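 note: 0% = median of the neutral control wells and 100% = twice that signal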
HSF1 inh – HSF1 inhibition; actives 0.77% (n = 300,000); NIH3T3-HGL HSE-luciferase, MG132-induced, luminescence 8 h; hits give low values; activity change, negative = inhibition, % at 7.5 µM (by protocol);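 active = more than half of replicate wells show activity change below -50%, luminescence cut by over half; inconclusive = some wells, but at most half, below -50%; inactive = no replicate well below -50%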;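 note: luciferase reports HSF-1 transcriptional activity via heat shock element; 0% = median of DMSO wells and -100% = zero luminescence signal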
* marks the source's active call; other numbers are inactive results. In the library only some 4.3% were active in any assay of this set; here they are far more common.

COc1cc2c(cc1OC)C(C(=O)NC1CC1)C1c3ccccc3CCN1C2=O (stereo not given) was read as SMARCA2 act -1, esBAF inh -5, Wnt act -2, MITF TRPM1 HTS 7, HSF1 activator -68 and HSF1 inh -61*.
CC(=O)c1cccc(NC(=S)NC(=O)c2ccc(C)cc2Cl)c1 was read as SMARCA2 act 3, esBAF inh 60*, MITF TRPM1 HTS 29, HSF1 activator 42 and HSF1 inh 16.
For O=S(=O)(N[C@H]1CC[C@@H](CCn2cc(-c3ccc(F)cc3)nn2)O[C@H]1CO)c1ccccc1F the results were esBAF inh 2.
For Cc1nnc(SCC(=O)Nc2nsc(-c3ccc(C(C)(C)C)cc3)n2)s1 the results were SMARCA2 act 1, esBAF inh 36, Wnt act 24, HSF1 activator 51* and HSF1 inh 22.
`COc1cccc(S(=O)(=O)N2CC[C@@H]3[C@@H](CO)Nc4ccc(-c5ccc(C#N)cc5)cc4[C@@H]32)c1` gave esBAF inh 0.
O=C(c1cc(COc2ccc(F)cc2Cl)on1)N1CCCCCC1 was read as SMARCA2 act 4, esBAF inh 95*, Wnt act 27, MITF TRPM1 HTS 144*, HSF1 activator 60* and HSF1 inh 46.
For CCOc1ccccc1/C=C/c1onc(C)c1S(=O)(=O)N1CCC(C(=O)NC(C)(C)C)CC1 the results were SMARCA2 act -2, esBAF inh -1, Wnt act 2, MITF TRPM1 HTS -22, HSF1 activator -86 and HSF1 inh -83*.
For CC1CC(C)(C)CC(=O)C1C(=O)c1ccccc1 (stereo not given) the results were SMARCA2 act -1, esBAF inh 16, Wnt act -3, MITF TRPM1 HTS -4, HSF1 activator -8 and HSF1 inh -2.
Screening O=C(Nc1nccs1)c1ccc2sc([C@H]3C[C@H](O)[C@@H](CO)O3)nc2c1 returned SMARCA2 act -1, esBAF inh 37 and Wnt act 27.
For CCOC(=O)c1cc(=O)n2c(nc3ccccc32)[nH]1 the results were SMARCA2 act 2, esBAF inh 55*, Wnt act 16, MITF TRPM1 HTS 28, HSF1 activator 19 and HSF1 inh 1.
`O=C(Cn1nnc(-c2cccs2)n1)NCc1cccs1` gave SMARCA2 act -2, Wnt act -1, MITF TRPM1 HTS 10, HSF1 activator 1 and HSF1 inh 5.
`Cc1ccc(NC(=O)N2CCCC2C(=O)Nc2c(C)cc(C)cc2C)cc1` (stereo not given) gave SMARCA2 act -2, esBAF inh 7, Wnt act -2, MITF TRPM1 HTS 10, HSF1 activator 57* and HSF1 inh 20.
Screening Fc1cccc(Cl)c1CN1CCN(c2nc3ccccc3s2)CC1 returned SMARCA2 act 5, esBAF inh 70*, Wnt act 27, MITF TRPM1 HTS 77, HSF1 activator 16 and HSF1 inh 9.
For Cc1ccccc1-c1noc(-c2cccs2)n1 the results were SMARCA2 act 0, esBAF inh 54*, Wnt act 18, HSF1 activator 47 and HSF1 inh 24.
CO[C@H]1CN(C)C(=O)c2ccc(NC(C)=O)cc2OC[C@H](C)N(C(=O)c2ccc(F)cc2)C[C@H]1C was read as esBAF inh 0.
For Nn1c(CSc2nc3ccccc3o2)nnc1CSc1nc2ccccc2o1 the results were SMARCA2 act 1, esBAF inh -6, Wnt act -2 and MITF TRPM1 HTS -8.
`C[C@H]1CN([C@@H](C)CO)C(=O)c2cc(NC(=O)Cc3ccccc3)ccc2O[C@@H]1CN(C)CC1CCCCC1` gave esBAF inh 2.
O=C(c1cccs1)n1cc(C(=S)N2CCOCC2)c2ccccc21 was read as SMARCA2 act 1, esBAF inh -8, Wnt act 50*, MITF TRPM1 HTS -10, HSF1 activator 4 and HSF1 inh -9.
Screening O=C(C[C@H]1CC[C@H](NC(=O)Nc2ccc(C(F)(F)F)cc2)[C@@H](CO)O1)NCCN1CCCC1 returned esBAF inh -7.
